# Test results taken from PubChem BioAssay (EPA / NIEHS).
# Values joined by “and” are separate entries in the source; they are usually repeats but may differ in a detail not shown here. Identical values can stand only once. Results filed as inconclusive are left out. Active and inactive are the calls of the source. How the source made its calls, unless noted: active means hit-call score of the fitted dose curve at least 0.9, where 1 is the maximum; inconclusive means response in the unintended direction; inactive means score below 0.9.
# Key:
# [1] = read-out: xenobiotic metabolism (CYP1A1), CYP1A1 (gene 1543); assay: CLD_CYP1A1_24hr: CellzDirect (CLD) Gene Expression Assay for xenobiotic metabolism (CYP1A1) at 24 hours (AID 2283673);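 further: CYP1A1 mRNA level by quantitative nuclease protection with chemiluminescence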
# Summary of the method: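 Transcript levels were read at 24 h by qNPA chemiluminescence in human liver primary cells. Cells got daily fresh dosing at multiple concentrations (vehicle 0.2% DMSO). Induction fitted upward against DMSO; phase-contrast cytotoxicity annotated.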
# [2] = CCTE_Padilla_ZF_144hpf_TERATOSCORE: (Legacy) CCTE's 144 Hour Post-fertilization zebrafish Assay Teratoscore, Padilla Lab (AID 2283679; active means hit-call score of the fitted dose curve at least 0.9, where 1 is the maximum; inactive means score below 0.9;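 on AC50: zebrafish embryos with chorions exposed by immersion from 6-8 hpf to 5 dpf with daily renewal; teratogenicity score from eye scoring of death hatching and malformations at 144 hpf; higher score means more developmental defects relative to DMSO baseline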)
# Summary of the method: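 Larvae scored by eye at 144 hpf for death, hatching and malformations after a day in clean Hanks'. Before that, daily-renewed exposure at 80 uM (0.4% DMSO, 26C) from roughly 6-8 hpf through 5 dpf, 4 embryos per chemical.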
# [3] = read-out: Glyceraldehyde-3-phosphate dehydrogenase (Homo sapiens) (UniProt P04406); assay: CLD_GAPDH_6hr: CellzDirect (CLD) Gene Expression Assay for Baseline Control (Glyceraldehyde 3-phosphate dehydrogenase) at 6 hours (AID 2283681);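 further: active means increased signal relative to DMSO vehicle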
# Summary of the method: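 GAPDH baseline-control readout from qNPA (S1 nuclease digestion, probe hybridization, chemiluminescence) in lysates of cultured human hepatocytes harvested 6 h post-dosing. Chemicals tested at multiple concentrations versus 0.2% DMSO vehicle; microscopy-based cytotoxicity flagged yes/no.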
# [4] = read-out: HMG-CoA synthase (HMGCS2), HMGCS2 (gene 3158); assay: CLD_HMGCS2_6hr: CellzDirect (CLD) Gene Expression Assay for HMG-CoA synthase (HMGCS2) at 6 hours (AID 2283682);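 further: actives raise HMGCS2 transcript above the 0.2% DMSO vehicle baseline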
# Summary of the method: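 HMGCS2 transcript induction read by quantitative nuclease protection with chemiluminescence, 6 h after dosing of primary human hepatocytes. Baseline was 0.2% DMSO vehicle; phase-contrast morphology gave a yes/no cytotoxicity annotation.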
# [5] = read-out: xenobiotic metabolism (CYP1A2), CYP1A2 (gene 1544); assay: CLD_CYP1A2_24hr: CellzDirect (CLD) Gene Expression Assay for xenobiotic metabolism (CYP1A2) at 24 hours (AID 2283683)
# Summary of the method: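 CYP1A2 mRNA induction measured by quantitative nuclease protection (chemiluminescent) in human primary hepatocytes 24 h after multi-concentration chemical dosing with daily fresh solutions. DMSO (0.2%) baseline; positive-direction fitting; morphology-based cytotoxicity noted.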
# [6] = read-out: Cytochrome P450 2C9 (Homo sapiens) (UniProt P11712); assay: CLD_CYP2C9_24hr: CellzDirect (CLD) Gene Expression Assay for xenobiotic metabolism (CYP2C9) at 24 hours (AID 2283688)
# Summary of the method: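 Induction of CYP2C9 mRNA was quantified by quantitative nuclease protection assay (chemiluminescence), gain of signal versus 0.2% DMSO vehicle, 24 h after dosing. Human primary hepatocytes (two donors) received fresh chemical daily at multiple concentrations; morphology-based cytotoxicity flagged yes/no.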
# [7] = read-out: HMG-CoA synthase (HMGCS2), HMGCS2 (gene 3158); assay: CLD_HMGCS2_24hr: CellzDirect (CLD) Gene Expression Assay for HMG-CoA synthase (HMGCS2) at 24 hours (AID 2283691)
# Summary of the method: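 qNPA with S1 nuclease digestion and chemiluminescent detection gave HMGCS2 transcript levels, fitted upward against 0.2% DMSO vehicle. Cultured human hepatocytes (two donors) received fresh compound daily and were harvested at 24 h; phase-contrast morphology flagged cytotoxicity.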
# [8] = read-out: ABC Transporter (ABCB1), ABCB1 (gene 5243); assay: CLD_ABCB1_48hr: CellzDirect (CLD) Gene Expression Assay for ABC Transporter (ABCB1) at 48 hours (AID 2283695)
# Summary of the method: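 ABCB1 mRNA was measured by quantitative nuclease protection assay (chemiluminescence) 48 h after dosing. Human hepatocyte cultures from two separate donors received fresh dosing solutions daily for two days, with 0.2% DMSO as vehicle. Positive-direction fit against DMSO.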
# [9] = read-out: glucuronosyltransferase (UGT1A1), UGT1A1 (gene 54658); assay: CLD_UGT1A1_24hr: CellzDirect (CLD) Gene Expression Assay for glucuronosyltransferase (UGT1A1) at 24 hours (AID 2283696)
# Summary of the method: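 UGT1A1 transcript induction was measured by quantitative nuclease protection assay (chemiluminescence) in human hepatocyte cultures 24 h after daily fresh dosing, with 0.2% DMSO as vehicle and baseline.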
# [10] = read-out: Cytochrome P450 2B6 (Homo sapiens) (UniProt P20813); assay: CLD_CYP2B6_48hr: CellzDirect (CLD) Gene Expression Assay for xenobiotic metabolism (CYP2B6) at 48 hours (AID 2283699);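 further: actives raise transcript level above DMSO so potency reflects induction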
# Summary of the method: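 CYP2B6 transcript induction, read by quantitative nuclease protection (S1 digestion, chemiluminescent detection) 48 h after dosing, is fitted upward against 0.2% DMSO. Cultured human liver primary cells, two donor preparations, received fresh chemical daily over multiple concentrations.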
# [11] = CLD_ACTIN_48hr: CellzDirect (CLD) Gene Expression Assay for Baseline Control (Actin) at 48 hours (AID 2283702)
# Summary of the method: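 Background-control actin mRNA read by qNPA chemiluminescence at 48 h. Human hepatocyte cultures from two donors received fresh multi-concentration chemical doses daily for two days; 0.2% DMSO served as vehicle baseline.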
# [12] = read-out: xenobiotic metabolism (CYP1A2), CYP1A2 (gene 1544); assay: CLD_CYP1A2_48hr: CellzDirect (CLD) Gene Expression Assay for xenobiotic metabolism (CYP1A2) at 48 hours (AID 2283703)
# Summary of the method: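 Cytotoxicity was flagged yes/no from morphology, while CYP1A2 transcript induction was detected by qNPA chemiluminescence after a 48-hour exposure. Human primary hepatocyte cultures from separate donors received fresh dosing solutions daily over two days, with 0.2% DMSO as vehicle and baseline.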
# [13] = CLD_ACTIN_6hr: CellzDirect (CLD) Gene Expression Assay for Baseline Control (Actin) at 6 hours (AID 2283676);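 further: active means increased actin mRNA relative to DMSO vehicle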
# Summary of the method: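 Baseline actin transcript level measured by qNPA (S1 nuclease protection, chemiluminescence) in human hepatocyte cultures 6 h after chemical exposure; 0.2% DMSO vehicle as reference, cytotoxicity noted from morphology.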
# [14] = read-out: Cytochrome P450 2B6 (Homo sapiens) (UniProt P20813); assay: CLD_CYP2B6_6hr: CellzDirect (CLD) Gene Expression Assay for xenobiotic metabolism (CYP2B6) at 6 hours (AID 2283677);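 further: actives raise CYP2B6 transcript above DMSO baseline so AC50 marks an inducer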
# Summary of the method: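 CYP2B6 transcript levels, read by chemiluminescent qNPA, were fitted for increase versus DMSO baseline; cultured human liver hepatocytes from two donor preparations were harvested 6 h after exposure to test chemicals at multiple concentrations.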
# [15] = read-out: ABC Transporter (ABCB11), ABCB11 (gene 8647); assay: CLD_ABCB11_48hr: CellzDirect (CLD) Gene Expression Assay for ABC Transporter (ABCB11) at 48 hours (AID 2283697)
# Summary of the method: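 Induction of ABCB11 mRNA relative to 0.2% DMSO, measured at 48 h by qNPA chemiluminescence. Cultured human hepatocytes (two donors) received fresh dosing solutions at several concentrations on two consecutive days.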
# [16] = read-out: Glyceraldehyde-3-phosphate dehydrogenase (Homo sapiens) (UniProt P04406); assay: CLD_GAPDH_24hr: CellzDirect (CLD) Gene Expression Assay for Baseline Control (Glyceraldehyde 3-phosphate dehydrogenase) at 24 hours (AID 2283692)
# Summary of the method: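 GAPDH baseline-control readout: qNPA chemiluminescent mRNA signal in human primary hepatocytes harvested 24 h after daily dosing, normalised to 0.2% DMSO with positive fitting direction; cytotoxicity annotated by phase-contrast morphology.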
# [17] = read-out: ABC Transporter (ABCB1), ABCB1 (gene 5243); assay: CLD_ABCB1_24hr: CellzDirect (CLD) Gene Expression Assay for ABC Transporter (ABCB1) at 24 hours (AID 2283684)
# Summary of the method: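 ABCB1 mRNA induction versus 0.2% DMSO vehicle was read by qNPA chemiluminescence at 24 h. Cultured human hepatocytes from two donor preparations received daily fresh dosing, and phase-contrast cytotoxicity calls were annotated alongside the data.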
# [18] = read-out: Cytochrome P450 2C19 (Homo sapiens) (UniProt P33261); assay: CLD_CYP2C19_48hr: CellzDirect (CLD) Gene Expression Assay for xenobiotic metabolism (CYP2C19) at 48 hours (AID 2283700);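 further: fitted upward so actives raise CYP2C19 mRNA above the 0.2% DMSO vehicle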
# Summary of the method: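 CYP2C19 mRNA induction read by chemiluminescent quantitative nuclease protection assay after 48 h, with fresh compound added daily for two days to cultured human liver hepatocytes. Activity fitted upward against 0.2% DMSO vehicle.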
# [19] = read-out: Cytochrome P450 3A4 (Homo sapiens) (UniProt P08684); assay: CLD_CYP3A4_24hr: CellzDirect (CLD) Gene Expression Assay for xenobiotic metabolism (CYP3A4) at 24 hours (AID 2283689)
# Summary of the method: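 CYP3A4 mRNA induction read by quantitative nuclease protection (chemiluminescence) 24 hr after dosing. Cultured human hepatocytes (two donor preparations) treated daily, vehicle 0.2% DMSO; phase-contrast morphology annotates cytotoxicity.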
# [20] = read-out: Cytochrome P450 2B6 (Homo sapiens) (UniProt P20813); assay: CLD_CYP2B6_24hr: CellzDirect (CLD) Gene Expression Assay for xenobiotic metabolism (CYP2B6) at 24 hours (AID 2283686)
# Summary of the method: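 qNPA chemiluminescent measurement of mRNA at 24 hours in human primary hepatocyte cultures from two donor preparations, with daily fresh dosing and 0.2% DMSO vehicle as baseline. Morphology-based cytotoxicity flagged yes/no.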
# Sequence of Cytochrome P450 2C19 (Homo sapiens) (P33261 whole entry, looked up): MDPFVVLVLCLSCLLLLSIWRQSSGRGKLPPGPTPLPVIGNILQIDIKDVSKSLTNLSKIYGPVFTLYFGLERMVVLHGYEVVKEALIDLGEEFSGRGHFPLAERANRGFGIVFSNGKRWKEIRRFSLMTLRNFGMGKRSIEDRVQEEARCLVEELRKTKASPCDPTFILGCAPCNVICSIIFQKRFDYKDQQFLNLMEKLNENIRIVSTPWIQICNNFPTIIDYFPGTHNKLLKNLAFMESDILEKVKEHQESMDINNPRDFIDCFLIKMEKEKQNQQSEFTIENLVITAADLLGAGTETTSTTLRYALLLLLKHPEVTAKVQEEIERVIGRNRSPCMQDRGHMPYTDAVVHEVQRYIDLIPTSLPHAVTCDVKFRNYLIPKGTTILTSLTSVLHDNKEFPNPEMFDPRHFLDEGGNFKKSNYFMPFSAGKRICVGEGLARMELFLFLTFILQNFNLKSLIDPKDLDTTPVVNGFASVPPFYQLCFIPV
# Sequence of Glyceraldehyde-3-phosphate dehydrogenase (Homo sapiens) (P04406 whole entry, looked up): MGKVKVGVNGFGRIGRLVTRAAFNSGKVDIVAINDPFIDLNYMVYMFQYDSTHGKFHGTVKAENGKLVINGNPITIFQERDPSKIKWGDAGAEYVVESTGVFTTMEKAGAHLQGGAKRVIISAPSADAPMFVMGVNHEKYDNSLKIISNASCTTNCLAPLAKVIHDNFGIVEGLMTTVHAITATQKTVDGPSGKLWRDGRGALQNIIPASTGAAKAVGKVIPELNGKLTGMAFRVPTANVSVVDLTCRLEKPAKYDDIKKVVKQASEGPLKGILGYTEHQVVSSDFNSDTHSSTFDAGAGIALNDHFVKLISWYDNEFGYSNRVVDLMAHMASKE
# Sequence of Cytochrome P450 3A4 (Homo sapiens) (P08684 whole entry, looked up): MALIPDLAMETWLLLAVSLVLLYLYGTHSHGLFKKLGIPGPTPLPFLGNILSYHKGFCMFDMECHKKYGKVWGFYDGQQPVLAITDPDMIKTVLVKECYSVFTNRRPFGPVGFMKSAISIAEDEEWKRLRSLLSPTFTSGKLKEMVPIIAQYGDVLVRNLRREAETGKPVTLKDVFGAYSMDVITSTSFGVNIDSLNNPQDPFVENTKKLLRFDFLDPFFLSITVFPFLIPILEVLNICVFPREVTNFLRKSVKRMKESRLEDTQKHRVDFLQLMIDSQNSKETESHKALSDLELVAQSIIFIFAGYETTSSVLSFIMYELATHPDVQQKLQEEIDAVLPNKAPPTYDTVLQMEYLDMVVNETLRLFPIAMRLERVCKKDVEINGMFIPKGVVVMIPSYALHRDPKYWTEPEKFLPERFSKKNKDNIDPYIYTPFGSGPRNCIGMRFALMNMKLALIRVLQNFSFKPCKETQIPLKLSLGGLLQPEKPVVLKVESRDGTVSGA
smiles,measurement,setting,value
CCOC(=O)CC(SP(=S)(OC)OC)C(=O)OCC (configuration not stated),outcome,[1],inactive
same,AC50,[2],27.3 µM (active)
same,outcome,[3],inactive
same,outcome,[4],inactive
same,AC50,[5],8.3 µM (active)
same,outcome,[6],inactive
same,outcome,[7],inactive
same,outcome,[8],inactive
same,outcome,[9],inactive
same,outcome,[10],inactive
same,outcome,[11],inactive
same,AC50,[12],5.39 µM (active)
Cc1c(F)c(F)c(COC(=O)C2C(/C=C(\Cl)C(F)(F)F)C2(C)C)c(F)c1F (configuration not stated),outcome,[13],inactive
same,AC50,[14],20 µM (active)
same,AC50,[2],0.00676 µM (active)
same,outcome,[3],inactive
same,outcome,[5],inactive
same,outcome,[7],inactive
same,outcome,[8],inactive
same,outcome,[9],inactive
same,outcome,[15],inactive
same,AC50,[10],4.39 µM (active)
same,outcome,[11],inactive
C=CCC1=C(C)C(OC(=O)C2C(C=C(C)C)C2(C)C)CC1=O (configuration not stated),outcome,[13],inactive
same,AC50,[2],1.54 µM (active) and 8.75 µM (active)
same,outcome,[4],inactive
same,outcome,[5],inactive
same,outcome,[16],inactive
same,outcome,[8],inactive
same,AC50,[10],12.8 µM (active)
CCCC1COC(Cn2cncn2)(c2ccc(Cl)cc2Cl)O1 (configuration not stated),outcome,[13],inactive
same,AC50,[2],26.5 µM (active)
same,outcome,[4],inactive
same,AC50,[5],2.13 µM (active)
same,outcome,[8],inactive
same,outcome,[9],inactive
same,AC50,[10],1.89 µM (active)
CCc1nn(C)c(C(=O)NCc2ccc(C(C)(C)C)cc2)c1Cl,outcome,[13],inactive
same,AC50,[2],0.164 µM (active)
same,outcome,[4],inactive
same,outcome,[5],inactive
same,outcome,[17],inactive
same,outcome,[8],inactive
same,AC50,[15],37 µM (active)
same,AC50,[10],37.3 µM (active)
CCNc1nc(Cl)nc(NC(C)C)n1,outcome,[2],inactive
same,outcome,[3],inactive
same,outcome,[4],inactive
same,AC50,[5],3.11 µM (active)
same,outcome,[8],inactive
same,AC50,[9],6.52 µM (active)
same,AC50,[10],3.97 µM (active)
CCNc1nc(Cl)nc(NCC)n1,outcome,[13],inactive
same,outcome,[2],inactive
same,outcome,[3],inactive
same,AC50,[5],5.26 µM (active)
same,outcome,[6],inactive
same,outcome,[9],inactive
same,AC50,[10],6.18 µM (active)
same,outcome,[18],inactive
COC(=O)c1ccccc1C(=O)OC,outcome,[13],inactive
same,outcome,[2],inactive
same,outcome,[4],inactive
same,outcome,[5],inactive
same,outcome,[6],inactive
same,outcome,[16],inactive
same,outcome,[8],inactive
same,outcome,[9],inactive
same,outcome,[15],inactive
same,outcome,[10],inactive
CCCCNC(=O)n1c(NC(=O)OC)nc2ccccc21,outcome,[13],inactive
same,AC50,[2],1.29 µM (active)
same,outcome,[3],inactive
same,AC50,[5],4.66 µM (active)
same,outcome,[19],inactive
same,outcome,[16],inactive
same,outcome,[8],inactive
same,outcome,[9],inactive
same,outcome,[18],inactive
CC1=C(C(=O)Nc2ccccc2)SCCO1,AC50,[2],6.4 µM (active)
same,AC50,[5],15.1 µM (active)
same,outcome,[6],inactive
same,outcome,[9],inactive
same,AC50,[10],20 µM (active)
COc1ccc(C(c2ccc(OC)cc2)C(Cl)(Cl)Cl)cc1,AC50,[2],1.14 µM (active)
same,AC50,[5],20 µM (active)
same,outcome,[6],inactive
same,outcome,[8],inactive
same,AC50,[9],20 µM (active)
same,AC50,[10],6.44 µM (active)
same,outcome,[18],inactive
COc1nc(NC(C)C)nc(NC(C)C)n1,outcome,[13],inactive
same,outcome,[2],inactive
same,outcome,[3],inactive
same,AC50,[5],3.61 µM (active)
same,outcome,[6],inactive
same,outcome,[8],inactive
same,outcome,[9],inactive
same,outcome,[15],inactive
same,AC50,[10],5.98 µM (active)
same,outcome,[18],inactive
CCCCC(CC)COC(=O)c1ccccc1C(=O)OCC(CC)CCCC (configuration not stated),outcome,[2],inactive
same,outcome,[3],inactive
same,outcome,[4],inactive
same,outcome,[5],inactive
same,outcome,[20],inactive
same,outcome,[6],inactive
same,outcome,[16],inactive
same,outcome,[8],inactive
same,outcome,[9],inactive
same,outcome,[10],inactive
same,outcome,[18],inactive
same,outcome,[11],inactive
C#CCOS(=O)OC1CCCCC1Oc1ccc(C(C)(C)C)cc1 (configuration not stated),outcome,[13],inactive
same,AC50,[2],0.22 µM (active)
same,outcome,[4],inactive
same,AC50,[5],3.11 µM (active)
same,outcome,[6],inactive
same,outcome,[8],inactive
same,outcome,[9],inactive
same,outcome,[15],inactive
same,AC50,[10],2 µM (active)
